# Screening results: PubChem BioAssay, National Center for Advancing Translational Sciences (NCATS)
# Pf growth 96h: P. falciparum growth inhibition at 96 hours | P. falciparum luciferase reporter growth, 96 h | Potency, µM (titrated, usually from 28.7 µM), for inactives: at the highest dose activity change, negative = inhibition, hits mostly inhibitors | 320,000 compounds, 6.9% hits | AID 504834; further: on the % scale 0 is the no-effect control and ±100 the full control effect
#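 Luminescence readout: decreased luciferase signal marks inhibited growth of reporter-expressing P. falciparum in infected red cells (2% hematocrit, 0.05% parasitemia final), exposed to compound two generations (96 h, 37 C, 5% CO2).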
# SARS PLP yeast: SARS-CoV PLP inhibition in yeast; 330,000 compounds, 0.19% hits; Potency, µM (top dose mostly 32.9 µM), inactives show at the highest dose activity, positive = growth rescue, actives largely listed as activators; S. cerevisiae expressing SARS-CoV PLpro, growth rescue; calls by dose curve; further: 0% is about no effect; nearly all actives have a fitted effect of over 55% in size
# Sm TGR inh: S. mansoni TGR enzyme inhibition; AID 485364; Q962Y6; purified TGR, DTNB reduction, TNB absorbance 405 nm; 360,000 compounds, 3% hits; Potency, µM (series often up to 114 µM), for inactives: at the top dose activity change, negative = inhibition, actives largely listed as inhibitors; further: on the % scale 0 is the no-effect control and ±100 the full control effect; nearly all actives have a fitted effect of over 60% in size
#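 Kinetic colorimetric format: TGR-catalysed, NADPH-driven DTNB reduction monitored via TNB absorbance. Enzyme dispensed at 20 nM; compound exposure 15 min at room temperature before reaction start.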
# Pf growth 48h: inhibits P. falciparum growth in the first generation, 48 h; P. falciparum luciferase growth in erythrocytes, 48 h; Potency, µM (highest dose often 28.7 µM), for inactives: at the top dose activity change, negative = inhibition, most hits filed as inhibitors; 310,000 compounds, 5.9% hits; AID 504832; further: on the % scale 0 is the no-effect control and ±100 the full control effect
#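 In quantitative HTS format, infected erythrocytes bearing luciferase-reporter parasites were treated for a single generation at 37 C. Luminescence after adding detection reagent served as the growth measure.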
# The depositor's hits bear a star; ? = inconclusive; . = not tested or not shown. In the library only some 12% were active in any assay of this set; here they are far more common. Unless noted, the call rests on the fitted dose curve; in most records, active means well fitted curve in the direction sought with a large enough effect; inconclusive means small, poorly fitted or top-dose-only effect, or another doubt; inactive means no such curve, though single readings can be large; an effect the other way counts as inactive or inconclusive. Potency means the concentration at half of the fitted maximal effect.
SMILES,Pf growth 96h,SARS PLP yeast,Sm TGR inh,Pf growth 48h
CCOC(=O)C1CCN(C(=O)CN2c3ccc(CC)cc3-c3ccccc3S2(=O)=O)CC1,.,.,-1%,.
CCOC(=O)c1c(S(=O)(=O)N2CCCC(C(=O)NCc3ccc(Cl)cc3)C2)c(C)n(C)c1C (configuration not stated),.,.,-7%,.
C=C(C)CNC(=S)NNC(=O)CCn1c2cc(Cl)ccc2c2ccc(Cl)cc21,82%,19%,-1%,7.4µM*
C/C(=N\NC(=S)NCc1ccccc1)c1ccc(C(C)(C)C)cc1,?,?,-16%,9.3µM*
COc1ccc(CCNC(=O)c2ccc(CNS(=O)(=O)c3cc(C)ccc3C)cc2)cc1OC,5.2µM*,-6%,0%,.
CC(=O)C1=C(C)Nc2ncnn2C1c1ccccc1 (configuration not stated),0.33µM*,-1%,-20%,32%
CC(C)c1nc(N2CCN(C(=O)c3ccco3)CC2)c2c3c(sc2n1)CCCC3,15%,-31%,28µM*,10µM*
C=CCn1c(=O)c(C(=O)NCCc2ccc(Cl)cc2)c(O)c2cc(OC)c(OC)cc21,5%,1%,5%,1%
CCC[C@H]1NC(=O)[C@H](C)N(C)C(=O)C(C)(C)C(=O)C(C)NC(=O)[C@H](Cc2ccc(OC)cc2)N(C)C(=O)[C@H](C(C)C)N(C)C(=O)CNC(=O)[C@H](CC(C)C)N(C)C(=O)CNC(=O)[C@H]([C@@H](C)CC)OC(=O)[C@H]1C (some centres not stated),.,-3%,.,.
CN(C)S(=O)(=O)c1cccc(CNCC2COc3ccccc3O2)c1 (configuration not stated),-7%,2%,12%,.
O=C1CCc2cc(S(=O)(=O)NCCC(=O)N3CCN(c4cccc(Cl)c4)CC3)ccc2N1,10µM*,-4%,9%,?
CCOC(=O)c1ccccc1NC(=O)NCc1cccn1Cc1ccc(F)cc1,.,.,2%,.
C(=C\c1ccccc1)/CSc1nnc(-c2cnccn2)n1Cc1ccco1,-16%,-2%,20µM*,?
CC(C)NC(=O)NC(=O)CN1C(=O)NC(Cc2c[nH]c3ccccc23)C1=O (configuration not stated),-8%,-3%,22%,19%
CN(C)C(C)(C)C#CCC(c1ccccc1)c1ccccc1,?,-1%,0%,9.3µM*
O=C1ON=C(c2cccc([N+](=O)[O-])c2)/C1=C/c1ccc(O)cc1,1%,0%,10µM*,12%
O=C(O)c1ccc(Cn2cnc3cccnc32)cc1,6%,0%,50µM*,1%
O=C(Nc1ccc(Oc2ccccc2)cc1)c1cnc2n(c1=O)CCS2,13µM*,-7%,4%,.
Cn1cnc([N+](=O)[O-])c1Cl,?,-1%,4µM*,?
COc1ccc(OC[C@@H](O)CNC(=O)c2cccc3c2C(=O)c2ccc(Cl)cc2S3(=O)=O)cc1,2.1µM*,-5%,0%,?
CC(=O)c1ccc(S(=O)(=O)N2Cc3ccccc3CC2C(=O)O)cc1 (configuration not stated),?,0%,11µM*,6%
CCN1CCN(c2ccc(Cl)cc2NC(=O)c2ccc(-n3nc(C)cc3C)cc2)CC1,?,-1%,-7%,4.1µM*
Cc1ccc(O)c(C(=O)c2cnc3c(c2)CN(C)C(=O)N3)c1,.,-1%,-8%,?
CCOC(=O)c1c(C)oc2ccc(N(C(=O)Oc3ccccc3)S(=O)(=O)c3ccccc3)cc12,.,.,4%,.
Cc1ccc(-c2cc(-c3ccc(F)cc3)c(C#N)c(N)n2)o1,-19%,-43%,20µM*,-1%
SMILES,Pf growth 96h,SARS PLP yeast,Sm TGR inh,Pf growth 48h
CC(C)CCNc1nc(-c2ccco2)c2c(c1C#N)CCCC2,13µM*,-8%,40µM*,.
COc1ccc2[nH]c3c(c2c1)CCNC3C1CC=C(C)CC1 (configuration not stated),22%,2%,-13%,?
COc1cccc(C(=O)N=c2sc3cc(S(C)(=O)=O)ccc3n2C)c1,13µM*,-5%,14%,99%
COc1ccc(N2C(=O)CC(Sc3nc4ccccc4s3)C2=O)cc1OC (configuration not stated),33%,-6%,8.9µM*,-3%
COc1ccc(/C(O)=C2/C(=O)C(=O)N(CCCN(C)C)C2c2ccc(C)o2)cc1Cl (configuration not stated),15%,3%,45µM*,14%
C=C(C)C1CC=C(C)/C(=N/NC(=O)c2ccc(NC(=O)c3cccc(C)c3)cc2)C1 (configuration not stated),0%,9%,-12%,-8%
CCC1(c2ccc(F)cc2)NC(=O)N(CC(=O)N2CCN(S(=O)(=O)c3ccc(C)cc3)CC2)C1=O (configuration not stated),?,5%,-3%,?
O=C(/C=C/c1ccc(Cl)cc1)Nc1ccc(N2CCOCC2)cc1,12%,1%,.,-11%
O=C1CCCN2N=C(SCC(=O)Nc3cccc(Cl)c3)SC2=N1,82%,-1%,2%,?
COc1ccc(OC)c(NC(=O)CSc2ccc(-c3ccco3)nn2)c1,?,-4%,3.5µM*,-13%
NC(=O)CSc1nnc(Cc2cccs2)n1C1CCCCC1,?,4%,0%,.
O=C1OC(Nc2ccc3c(c2)OCO3)c2ccccc21 (configuration not stated),4%,0%,8.9µM*,?
O=C(C[n+]1ccc2ccccc2c1)c1ccc(NC(=O)c2ccccc2)cc1,51%,0%,.,13µM*
CC(C)N(Cc1ccccc1)C(=O)COC(=O)c1cc(S(=O)(=O)N(C)C)ccc1N1CCCC1,.,-4%,.,.
CCCCC(CC)COC(=O)/C=C/c1ccc(OC)cc1 (configuration not stated),2%,.,.,5%
COc1ccccc1NC(=S)NC(C)C(c1cccs1)N1CCOCC1 (configuration not stated),?,0%,-18%,?
C[C@]12CC(O)C3C(CCC4=CC(=O)CC[C@@]43C)C1CCC2c1csc(-c2ccccc2)n1 (some centres not stated),?,1%,-11%,5.2µM*
CC(=O)OCCCN1C(=O)c2ccc(Br)cc2C1=O,12%,1%,-6%,1%
COc1ccc(-c2nc(CN3CCC(C(=O)NCC4CCCO4)CC3)c(C)o2)cc1OC (configuration not stated),-28%,1%,-10%,4%
Cc1nnc(SCCn2c(N(C)Cc3ccccc3)nc3c2c(=O)[nH]c(=O)n3C)s1,?,8%,-4%,.
Cc1ccc(NC(=O)C2CCN(S(=O)(=O)c3ccc4c(c3)CC(C)N4C(=O)C3CCC3)CC2)nc1 (configuration not stated),?,-6%,7%,?
CC(C)NC(=O)NC(=O)COC(=O)c1cc(S(=O)(=O)N2CCCCC2)ccc1N1CCOCC1,?,11%,9%,8.3µM*
c1ccc2[nH]c(-c3cnco3)cc2c1,39%,-2%,6%,69%
